The list is not random: actives were taken first. Their share in the collection is about 19%.
AMA1 RON2 block: AMA1-RON2 (P. falciparum) interaction inhibition | AlphaScreen AMA1-biotinylated RON2 peptide binding | AID 720542 | Potency, µM (titrated, usually from 58.2 µM), without a hit: top-dose activity change, negative = inhibition, actives largely listed as inhibitors | hit rate 0.2% among 360,000;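 further: potency means the concentration at half of the fitted maximal effect; 0% = vehicle wells and -100% = peptide control; nearly all actives have a fitted effect of over 45% in size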
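AMA1 (3D7) with his tag at 25 nM final met compounds first, then biotinylated RON2 peptide at 25 nM; detection used donor plus acceptor beads, 10 µg/mL apiece, read by AlphaScreen after 30 min at room temperature.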
Cycloheximide cs: affects cycloheximide protein synthesis inhibition readout, counter-screen; hit rate 12% among 300,000; max response, %; cell reporter, cycloheximide protein synthesis inhibition counterscreen; AID 2314; in the data active means max response mostly above about 13%, no sharp cut-off; inactive means mostly below about 14%; further: read at 38.3 µM for the half of the compounds with a filed dose; 0% is about no effect
Pf growth 96h: P. falciparum growth inhibition at 96 hours | P. falciparum luciferase reporter growth, 96 h | Potency, µM (series often up to 28.7 µM), for the others: at the highest dose activity change, negative = inhibition, hits mostly inhibitors | hit rate 6.9% among 320,000; further: potency means the concentration at half of the fitted maximal effect; on the % scale 0 is the no-effect control and ±100 the full control effect
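Two-generation exposure (96 h) targets delayed-death phenotype. Reporter parasites carrying integrated firefly luciferase, in red cells at 2% hematocrit and 0.05% parasitemia final, kept at 37 C, 5% CO2; luminescence loss indicates inhibition.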
Pf growth 48h: P. falciparum growth inhibition at 48 hours (one generation); hit rate 5.9% among 310,000; Potency, µM (top dose mostly 28.7 µM), for inactives: top-dose activity change, negative = inhibition, actives largely listed as inhibitors; P. falciparum luciferase growth in erythrocytes, 48 h; further: potency means the concentration at half of the fitted maximal effect; on the % scale 0 is the no-effect control and ±100 the full control effect
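Firefly luciferase activity from engineered P. falciparum reports growth; inhibitors lower the luminescent signal. Cultures contained 2% hematocrit erythrocytes at 0.1% final parasitemia.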
SARS PLpro yeast: inhibitors of SARS-CoV papain-like protease in yeast. S. cerevisiae expressing SARS-CoV PLpro, growth rescue. Potency, µM (series often up to 32.9 µM), inactives show at the highest dose activity, positive = growth rescue, usual class: activators. hit rate 0.19% among 330,000; calls by dose curve; further: potency means the concentration at half of the fitted maximal effect; 0% is about no effect; nearly all actives have a fitted effect of over 55% in size
Shiga inhibitor: blocks Shiga toxin action in Vero cells; Vero cells, Shiga toxin protein synthesis inhibition reporter; hit rate 9.2% among 290,000; inhibition, % at 38.7 µM; AID 2315; in the data active means inhibition mostly above about 28%, no sharp cut-off; inactive means mostly below about 43%; further: 0% is about no effect
An asterisk follows results filed as active; ? = inconclusive; . = not tested or not shown. Unless noted, the call rests on the fitted dose curve; in most records, active means well fitted curve in the direction sought with a large enough effect; inconclusive means small, poorly fitted or top-dose-only effect, or another doubt; inactive means no such curve, though single readings can be large; an effect the other way counts as inactive or inconclusive.

SMILES	AMA1 RON2 block	Cycloheximide cs	Pf growth 96h	Pf growth 48h	SARS PLpro yeast	Shiga inhibitor
COc1cc(CNCC(C)C)cc(Br)c1OCC(=O)Nc1ccccc1	-6.0%	-2.2	10.4µM*	9.28µM*	-57.1%	-10.2
CCCCC1=CC2=CC(=O)C(C)(OC(=O)CC)C(=O)C2=CN1CCc1ccc(Br)cc1 (stereo not drawn)	-9.7%	-4.3	?	9.28µM*	3.3%	-2.0
CN(C)CCCN1c2ccccc2C(C)(C)c2ccccc21	.	.	16.9µM*	?	.	.
CSc1cccc(NC(=O)COc2ccccc2)c1	5.3%	40.1*	.	51.3%	-6.1%	61.0
Clc1cccc(Cc2nn[nH]n2)c1	5.1%	-0.7	0.8%	0.4%	1.8%	-10.9
NC(N)=N/N=C/c1ccc(OS(=O)(=O)c2ccccc2)cc1	-2.7%	2.4	-14.3%	2.08µM*	2.8%	29.5
CCCNc1nc(-c2ccccc2)c(C(=O)OCC)cc1C#N	34.3%	4.2	0.0%	11.7µM*	-8.4%	-8.2
CCCCOC(=O)c1ccc(NC(=O)COC(=O)CSc2nc(C)cc(C)n2)cc1	2.6%	21.2*	76.2%	40.4%	-20.1%	58.4*
COc1ccc(OC)c(S(=O)(=O)N2CCC(C(=O)NCc3ccccn3)CC2)c1	2.5%	-7.3	4.4%	-4.0%	-1.2%	6.8
CCN(CC)CCCNC(=O)c1cn(CC(C)C)c(=O)c2c1c1ccccc1n2C	-5.4%	-2.5	6.8%	8.1%	1.4%	-4.3
COc1ccc(C(=O)N2CCC(C(=O)NC3CC3)CC2)cc1	9.4%	-6.1	19.8%	22.0%	-1.0%	8.8
CCN(CC)CCCC(C)Nc1c2ccc(Cl)cc2nc2ccc(OC)cc12 (stereo not drawn)	.	-2.6	.	.	-11.2%	-10.8
Cc1nn(C(C)(C)C)c(C)c1/C=N/OC(=O)Nc1ccc(Cl)c(Cl)c1	0.0%	-3.6	116.1%	39.0%	-1.2%	-18.1
COc1cccc(/C=N/NC(=O)c2cc3c(OC)cccc3[nH]2)c1OC	-4.9%	2.8	4.0%	16.0%	-7.9%	-12.9
CCOCCCNC(=O)CN1C(=O)NC(Cc2c[nH]c3ccccc23)C1=O (stereo not drawn)	-9.2%	-5.5	6.6%	19.5%	0.9%	-6.4
CCC(C)(C)n1nnnc1C(c1ccccn1)N1CCN(c2cccc(OC)c2)CC1 (stereo not drawn)	-3.7%	-0.4	?	-16.3%	-13.5%	1.3
c1ccc(-c2cc3c(ccc4nonc43)nn2)cc1	12.4%	18.1	-11.5%	42.7%	4.9%	-5.1
Cc1ccc(NC(=O)N(CCC(=O)O)Cc2ccccc2)cc1	-24.4%	-1.2	17.2%	12.9%	0.7%	-9.3
COc1cc([N+](=O)[O-])ccc1NC(=O)NCCCN1CCCC1=O	-1.2%	3.5	12.0%	69.7%	-0.9%	-8.4
COc1ccc(C(=O)c2oc3ccc(OC)cc3c2NC(C)=O)cc1	-11.4%	0.3	-2.8%	-3.2%	11.5%	-4.1
C=CCOC(=O)C1=C[C@@H](c2coc3ccccc3c2=O)[C@H](CCCO)[C@@H](OCC)O1	-1.5%	-0.9	?	?	0.1%	-8.0
O=C1C2CCCCN2C(=O)N1CCN1CCN(c2cccc(Cl)c2)CC1 (stereo not drawn)	-2.6%	.	.	.	.	.
c1ccc2c(c1)CCc1ccccc1C2=C1CCNCC1	-14.1%	.	.	.	.	.
CC(=O)NC12CC3CC(C1)CC(C(=O)N1CCN(S(=O)(=O)c4ccc(C(C)C)cc4)CC1)(C3)C2	8.5%	.	11.7µM*	0.4%	-2.8%	.
COc1cc(C(c2c(C)[nH][nH]c2=O)c2c(C)[nH][nH]c2=O)cc(Br)c1OC	31.1%	-1.7	7.38µM*	22.7%	-6.4%	-7.7
Cc1cccn2cc(CSc3ccccc3N)nc12	1.1%	30.9*	64.5%	.	8.9%	59.4
Cc1ccc(NC(=O)COC(=O)C2CC(=O)N(Cc3ccccc3)C2)cc1S(=O)(=O)N(C)C (stereo not drawn)	16.4%	-1.0	-2.1%	-4.7%	-3.3%	-6.0
CC1CCN(S(=O)(=O)c2ccc3c4c2CC(=O)N4CC(C)S3)CC1 (stereo not drawn)	-13.4%	-0.7	11.9%	8.28µM*	-3.5%	-5.3
CCCn1c(SCc2cc(=O)oc3ccc4ccccc4c23)n[nH]c1=O	-3.2%	1.3	?	?	-2.5%	-15.5
